Test results from PubChem BioAssay AID1063 (University of Pittsburgh Molecular Library Screening Center, 2008).
Out of some 200,000 compounds screened, about 18,000 (9%) were called active. Shown is part of a subset that was picked to be rich in actives. Values without a mark were called inactive. Rule as the data show it: active = inhibition above about 50%; inactive = the rest. Where a SMILES comes first, the peptide text is derived from it. [ ]: non-standard residue; d: D form. ξ: configuration not given here. ξM = CSCCC(N)C(=O)O

Experiment: antileishmanial activity against promastigotes – primary screen (AID 1063);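 also: promastigotes grown with compound for 44 hours at 28 °C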
Details: Leishmania major promastigotes, resazurin fluorescence viability; at 10 µM; stronger effect = higher value
In the case of CC(C)OCCCNC(=S)N1CCC(C(=O)c2ccc3c(c2)OCCO3)CC1, the inhibition is reported as -1.34%.
In the case of CC(=O)N/C(=C/c1ccc(Cl)cc1)C(=O)NCCc1c[nH]c2ccccc12, the inhibition is reported as 92.8% (active).
With Cc1ccc(NC(=O)COc2ccc(-n3ccnc3)cc2)cc1Cl the inhibition was 86.5% (active).
Compound O=C(CCC(=O)N1CCCC1)Nc1ccc([N+](=O)[O-])cc1 has an inhibition of -1.46%.
Compound CC1COc2ccccc2N1C(=O)c1cccnc1Cl (stereo unspecified) has an inhibition of -4%.
Work on Fc1cccc(Cc2noc(CN3CCN(c4cnccn4)CC3)n2)c1 yielded an inhibition of -3.37%.
Compound O=C(Nc1ccccc1F)c1ccccc1-c1ccccc1 has an inhibition of -3.5%.
Work on CCOC(=O)C1(CC2CCCCO2)CCN(Cc2nc(-c3cccs3)oc2C)CC1 (stereo unspecified) yielded an inhibition of 19.6%.
For O=C(CO/N=C/c1ccccc1OC(F)F)NC1CCCC1, the inhibition was 9.48%.
COc1ccc(-c2csc(-c3cccs3)n2)cc1OC gave an inhibition of 0.19%.
Compound CC(C(=O)NC1CCCC1)N(c1ccc(Oc2ccccc2)cc1)S(C)(=O)=O (stereo unspecified) has an inhibition of 29.4%.
Work on COc1cccc(C(=O)N2CCCC(CCC(=O)NCc3ccc(F)c(F)c3)C2)c1 (stereo unspecified) yielded an inhibition of 6.37%.
For c1ccc2sc(NN=C3CCCC3)nc2c1, the inhibition was 57% (active).
CCn1c(=O)cc(OCC(=O)NCCCN2CCN(c3cccc(Cl)c3)CC2)c2ccccc21 showed an inhibition of 23.9%.
Work on Cc1ccc(S(=O)(=O)N2CCOCC2)cc1C(=O)OC1CCCCC1=O (stereo unspecified) yielded an inhibition of 1.9%.
CCOC(=O)c1cc(-c2ccc(F)cc2)n(CC(=O)NCc2ccccn2)c1C showed an inhibition of 3.59%.
NC(=O)c1ccc(NC(=O)COC(=O)C(Cc2ccccc2)NC(=O)c2ccccc2)cc1 (stereo unspecified) showed an inhibition of 1.11%.
Compound COc1ccc(N2CCN(C(=O)C3CCN(S(=O)(=O)c4ccc(C)cc4)CC3)CC2)cc1 has an inhibition of 7.36%.
With Cc1cccc(C)c1NC(=O)C(c1ccccc1)N1CC(=O)Nc2ccccc21 (stereo unspecified) the inhibition was 57.2% (active).
With Cc1ccc(-c2nnn(CC(=O)N(Cc3ccco3)C(C(=O)NC(C)(C)C)c3ccncc3)n2)o1 (stereo unspecified) the inhibition was 4.2%.
O=C(NCc1ccc(Cl)c(Cl)c1)c1cccnc1 showed an inhibition of -2.18%.
Work on N=c1c2c3c(sc2ncn1N)CCCCC3 yielded an inhibition of -0.23%.
With O=C(CSCc1ccc(Cl)cc1)N1CCN(Cc2ccc3c(c2)OCO3)CC1 the inhibition was 90.7% (active).
For CCCNC(=S)N1CCCC(c2nc3ccccc3[nH]2)C1 (stereo unspecified), the inhibition was 7.49%.
In the case of CCC(=O)NC(=Nc1nc2ccccc2s1)NC(=O)CC, the inhibition is reported as 8.31%.
Work on CCc1nnc(NC(=O)c2cccc(S(=O)(=O)N(C)c3ccc(OC)cc3)c2)s1 yielded an inhibition of -0.19%.
For Cc1cccc2cc(CN(C(=O)c3cccs3)c3ccccc3)c(=O)[nH]c12, the inhibition was -3.04%.
Work on O=C(N/C(=C\c1ccc(F)cc1)C(=O)N1CCCCCC1)c1ccccc1 yielded an inhibition of -5.92%.
With CCOc1ccc(NC(=S)N2CCC(N(C)CC3CCCO3)CC2)cc1 (stereo unspecified) the inhibition was 96.2% (active).
For COc1ccc(CCn2c(=N)c(C(=O)NCc3ccco3)cc3c(=O)n4cccc(C)c4nc32)cc1, the inhibition was 67.1% (active).
For COc1ccc2c(c1)C=CC1(O2)N(CCO)c2ccccc2C1(C)C (stereo unspecified), the inhibition was 99.2% (active).
With CC1=NN(C(=O)c2ccc(Br)cc2)C(O)(c2ccccc2)C1 (stereo unspecified) the inhibition was -9.77%.
Work on C/C(=N/NC(=O)c1ccc(NC(=O)c2ccc(F)cc2)cc1)c1ccccc1 yielded an inhibition of -6.46%.
Cc1cccc(N(C(=O)Cc2cccs2)C(C(=O)NCc2ccco2)c2ccncc2)c1 (stereo unspecified) showed an inhibition of 6.9%.
In the case of C[C@@H]1C[C@@H]2O[C@H]2/C=C\C=C\C(=O)Cc2c(Cl)c(O)cc(O)c2C(=O)O1, the inhibition is reported as 100% (active).
Work on CCC(c1nnnn1Cc1ccco1)N(Cc1cc2cc(OC)ccc2[nH]c1=O)C1CCCCC1 (stereo unspecified) yielded an inhibition of 49.5%.
With Cn1c(C(=O)NCCCN2CCCCC2)cc2sccc21 the inhibition was 74.1% (active).
Compound Cc1cc2nc(C(F)(F)F)cc(-c3cccs3)n2n1 has an inhibition of 2.4%.
Compound CCN(CC(=O)NCCc1ccccc1)S(=O)(=O)c1ccc(C)cc1 has an inhibition of 48%.
For O=C(COc1ccccc1F)NC1CC1, the inhibition was -1.88%.
For COc1ccc(-c2nc(CN3CCN(c4ncccn4)CC3)c(C)o2)cc1C, the inhibition was 30.8%.
For CC1CN(C2CCN(C(=O)COc3ccccc3)CC2)CC(C)O1 (stereo unspecified), the inhibition was 88.1% (active).
With O=[N+]([O-])c1cc(S(=O)(=O)N2CCCC2)ccc1NN=C1CCCC1 the inhibition was 72.8% (active).
Work on O=C(COc1cc(Cl)c(Cl)cc1Cl)NCCc1ccccn1 yielded an inhibition of -5.85%.
In the case of Cc1nc(N=C(N)N)nc2c(C)cccc12, the inhibition is reported as 99.5% (active).
In the case of CCc1nnc(NC(=O)CCCSc2nc3ccccc3[nH]2)s1, the inhibition is reported as 12.7%.
With COc1ccc(/C=C/CN2CCN(Cc3ccc(C)cc3)C(CCO)C2)cc1 (stereo unspecified) the inhibition was 67.4% (active).
Cc1ccsc1C(=O)OCC(=O)c1cc(C)n(CC2CCCO2)c1C (stereo unspecified) gave an inhibition of -1.1%.
Compound Cc1nc(-c2ccc(Cl)cc2)sc1C(=O)CBr has an inhibition of -12.4%.
Compound CCOc1cccc(/C=N/NC(=S)NCCN2CCOCC2)c1O has an inhibition of 4.68%.
For CCOC(=O)c1cc2n(c1N)-c1ccccc1C2=O, the inhibition was 1.96%.
In the case of COc1ccccc1CSc1nc2ccccc2[nH]1, the inhibition is reported as -3.47%.
For COc1ccc(OCCCn2cccc2/C=C2/C(=N)N3OC(C)=CC3=NC2=O)cc1, the inhibition was 21.9%.
In the case of CC(=O)Nc1ccc(/C(C)=N/NC(=O)CN(c2ccccc2Br)S(C)(=O)=O)cc1, the inhibition is reported as 50.5% (active).
Cc1nn(C)c(Oc2ccccc2)c1[N+](=O)[O-] gave an inhibition of 6.23%.
Work on O=C(N1CCCCC1)N1CCN(C(=O)N2CCCCC2)CC1 yielded an inhibition of -3.35%.
In the case of COCC(C)NCc1cc(Br)ccc1OC (stereo unspecified), the inhibition is reported as -1.49%.
Work on O=C(CSc1nn(-c2ccc(F)cc2)c(=S)s1)NC1CCS(=O)(=O)C1 (stereo unspecified) yielded an inhibition of 2.16%.
Cc1cccc(Oc2c([N+](=O)[O-])c(=O)n(C)c3ccccc23)c1 showed an inhibition of -3.73%.
For Cc1ccc(-n2cc(CN(C)Cc3nccn3C)c(-c3cccc(C)c3)n2)cc1, the inhibition was 39%.
In the case of COc1ccc([N+](=O)[O-])cc1NC(=O)CCc1ccccc1, the inhibition is reported as -3.05%.
Work on CCCCS(=O)c1snnc1C (stereo unspecified) yielded an inhibition of -4.06%.
In the case of CCOc1ccc(NS(=O)(=O)c2cc(C)c(C)cc2C)cc1, the inhibition is reported as 5.1%.
For O=C(OCC(=O)c1cccs1)c1ccc([N+](=O)[O-])o1, the inhibition was 13.5%.
CCOC(=O)c1sc(NC(=O)CSc2n[nH]c(CC)n2)nc1C showed an inhibition of -7.68%.
Fc1cnc(N2CCOCC2)nc1NCc1ccccc1 showed an inhibition of 0.72%.
Work on COc1cccc2c1OCC(CN1CCN(C3CCCCC3)C(CCO)C1)=C2 (stereo unspecified) yielded an inhibition of 11.6%.
In the case of c1ccc2c(NCC3CCCO3)nc(-c3ccncc3)nc2c1 (stereo unspecified), the inhibition is reported as 3.5%.
Compound COc1ccc(S(=O)(=O)N2CCCCC2)cc1Br has an inhibition of -0.43%.
Brc1ccc(OCCn2ccnc2)cc1 gave an inhibition of 9.23%.
With CC(c1ccco1)N(C(=O)c1ccc(S(=O)(=O)N2CCCCC2)cc1)c1ccccn1 (stereo unspecified) the inhibition was 89.7% (active).
For c1ccc(C2CCC(N3CCC(N4CCCCC4)CC3)CC2)cc1 (stereo unspecified), the inhibition was 92.2% (active).
With COc1ccccc1-c1nnc(NC(=O)c2cccc(N3C(=O)CCC3=O)c2)o1 the inhibition was -4.87%.
In the case of CCCCCCCCCOC1OC(CO)C(O)C(O)C1NC(C)=O (stereo unspecified), the inhibition is reported as 16.4%.
With CN(/C(=N/S(=O)(=O)c1cccs1)c1ccccc1)c1ccc(O)cc1 the inhibition was 7.12%.
Compound COc1cccc(C(=O)Nc2ccc(NC(=O)c3ccco3)cn2)c1 has an inhibition of 4.41%.
Cc1cc(NC(=O)CCC(=O)N(c2cccc(F)c2)C(C(=O)NC2CCCC2)c2ccncc2)no1 (stereo unspecified) gave an inhibition of -6.83%.
COc1ccc(NC(=O)CCN2CCCC2)c(OC)c1 gave an inhibition of -0.8%.
Compound COc1cc(NC(=S)NCc2ccco2)c(OC)cc1Cl has an inhibition of 7.75%.
For COc1ccc(/C=N/NC(=O)Nc2ccc3nsnc3c2)c(OC)c1, the inhibition was -1.6%.
Compound O=C(Oc1cccc(O)c1)C1CCCCC1 has an inhibition of -0.1%.
Work on COC(=O)CNC(=O)C(CCSC)NC(C)=O (stereo unspecified) (Ac-[ξM]-Gly-OMe) yielded an inhibition of -3.76%.
With Cc1noc(/C=C/c2ccco2)c1S(=O)(=O)N1CCC(C(=O)N2CCc3ccccc32)CC1 the inhibition was 66.6% (active).
Compound CC(=O)NC(Cc1c[nH]c2ccccc12)C(=O)O (stereo unspecified) has an inhibition of -12.4%.
In the case of Cc1ccc2c(Cl)c(C(=O)NCCCn3ccnc3)sc2c1, the inhibition is reported as 99.3% (active).
Compound CN(C(=O)CSc1nnc(-c2c[nH]c3ccccc23)o1)C1CCS(=O)(=O)C1 (stereo unspecified) has an inhibition of 0.33%.
Work on Cc1ccc(C)c(-n2ccnc2SCC(N)=O)c1 yielded an inhibition of -3.12%.
In the case of CCOc1ccc(C(O)Cn2c(=N)n(CCN3CCCCC3)c3ccccc32)cc1 (stereo unspecified), the inhibition is reported as 80.6% (active).
For Cc1ccc(NC(=O)NNC(=O)c2sccc2-n2cccc2)cc1, the inhibition was -8.12%.
For CN(C)CCNC(=O)/C(=C/c1cccc([N+](=O)[O-])c1)NC(=O)c1ccccc1, the inhibition was 68.3% (active).
Compound Cc1ccc(Nc2nc(CSc3nnc(-c4ccncc4)n3-c3ccccc3C)cs2)cc1 has an inhibition of 28.5%.
In the case of CCN1CCN(C(=O)c2ccc(CN(c3ccc(C)c(C)c3)S(C)(=O)=O)cc2)CC1, the inhibition is reported as 3.09%.
Compound COc1ccc(CN2CCN(Cc3cn(C)nc3-c3ccccc3)CC2CCO)c(C)c1C (stereo unspecified) has an inhibition of -0.96%.
Work on COc1ccccc1NC(=O)c1ccc(C)s1 yielded an inhibition of 13.5%.
In the case of CN1CCN(S(=O)(=O)c2cccc(C(=O)N3CCc4ccccc43)c2)CC1, the inhibition is reported as 7%.
With COc1ccc(OC)c(C(=O)c2ccc(C(=O)O)cc2)c1 the inhibition was -2.29%.
